{"source": "PubChem BioAssay (EPA / NIEHS)", "note": "Active and inactive are the calls of the source. The calls were made as follows: active = hit-call score of the fitted dose curve at least 0.9, where 1 is the maximum; inactive = score below 0.9.", "data": [{"read-out": "C-C motif chemokine 2 (Homo sapiens) (UniProt P13500)", "assay": "BSK_KF3CT_MCP1: BioMAP Diversity Plus: KF3CT Assay for Monocyte Chemoattractant Protein 1 (MCP1/CCL2) Biomarker Activity (AID 2283073)", "details": "primary human keratinocytes with fibroblasts; actives raise or lower the signal", "description": "BSK_KF3CT is a cell-based, multiplexed-readout assay that uses keratinocytes and foreskin fibroblasts, a human skin primary cell co-culture, with measurements taken at 24 hours after chemical dosing in a 96-well plate.BSK_KF3CT_MCP1 is an assay component measured in the BSK_KF3CT assay. It measures MCP-1 antibody related to regulation of gene expression using ELISA technology.Data from the assay component BSK_KF3CT_MCP1 was analyzed into 1 assay endpoint. This assay endpoint, BSK_KF3CT_MCP1, was analyzed with bidirectional fitting relative to DMSO as the negative control and baseline of activity. Using a type of binding reporter, gain or loss-of-signal activity can be used to understand changes in the signaling as they relate to the gene CCL2. Furthermore, this assay endpoint can be referred to as a primary readout, because this assay has produced multiple assay endpoints where this one serves a signaling function. To generalize the intended target to other relatable targets, this assay endpoint is annotated to the cytokine intended target family, where the subfamily is chemotactic factor.\nThe levels of cell surface (or secreted, indicated by the prefix \"s\") biomarker endpoints were measured by ELISA. Overt cytotoxicity to cells in confluent adherent cultures (all systems other than the BT system) was assessed by measuring total protein levels using sulforhodamine B (SRB) staining in parallel cultures at the time of biomarker measurements, indicated as SRB endpoints. For proliferation assays for adherent cell types, individual cell types are cultured at sub-confluence and relative cell numbers quantified by SRB staining at time points optimized for each system (48 h: 3C and CASM3C systems; 72 h: BT and HDF3CGF systems; 96 h: SAg system). SRB was performed by staining cells with 0.1% SRB after fixation with 10% TCA and reading wells at 560 nm.Viability and proliferation of PBMC (T cells) was quantified by Alamar Blue reduction for the SAg and BT systems. For PBMC viability (referred to as PBMC Cytotoxicity within the assay endpoint names), cells were plated (75,000/well in a 96-well plate) and then chemical samples added for 1 h before addition of activators, SEB and TSST-1 (20 ng/mL final concentration each). Cells were incubated for 90 h. Then, Alamar Blue (20 uL/well) (Invitrogen, Cat DAL1100) was added for 6 h, and the plates were read with a fluorescence microplate reader at 546/580 nm (excitation/emission). For PBMC proliferation, cells were plated and activated as above but incubated for only 16 h prior to addition of Alamar Blue. Plates were read after 6 h.", "values": [{"smiles": "Nc1cccc(N)c1", "outcome": "inactive"}, {"smiles": "CCOCCO", "outcome": "inactive"}, {"smiles": "O=C1CCC(N2C(=O)c3ccccc3C2=O)C(=O)N1", "note": "(stereo not given)", "outcome": "inactive"}, {"smiles": "COCCOCCOCCOC", "outcome": "inactive"}, {"smiles": "CCOc1cccc(-n2cc(C(=O)N3CCN(c4cc(C(=O)O)c5ccccc5c4)CC3)nc2-c2ccc(C)cc2)c1", "AC50": "19.2 µM (active)"}, {"smiles": "CNS(=O)(=O)c1cc(C(=O)N2CCC(CCN3C4CCC3CC(n3c(C)nc5ccccc53)C4)(c3cccc(F)c3)CC2)c(Cl)cc1F", "note": "(stereo not given)", "outcome": "inactive"}, {"smiles": "C1N2CN3CN1CN(C2)C3", "outcome": "inactive"}, {"smiles": "CCCCC(CC)COC(=O)CCCCCCCCC(=O)OCC(CC)CCCC", "note": "(stereo not given)", "AC50": "3.97 µM (active)"}, {"smiles": "CNCc1ccc(NC(=O)c2c[nH]c3c2C(=O)CCC3)cc1", "outcome": "inactive"}, {"smiles": "Cn1cnc([N+](=O)[O-])c1Sc1ncnc2nc[nH]c12", "outcome": "inactive"}, {"smiles": "Nc1nc2ncc(CNc3ccc(C(=O)N[C@@H](CCC(=O)O)C(=O)O)cc3)nc2c(=O)[nH]1", "outcome": "inactive"}, {"smiles": "O=C1CCCCCN1", "outcome": "inactive"}, {"smiles": "CC(C)=CCCC(C)=CC=O", "outcome": "inactive"}, {"smiles": "COC(=O)c1c(Cl)c(Cl)c(C(=O)OC)c(Cl)c1Cl", "outcome": "inactive"}, {"smiles": "O=C(O)CCN(C1(C(=O)NO)CCCC1)S(=O)(=O)c1ccc(Oc2ccc(F)cc2)cc1", "outcome": "inactive"}, {"smiles": "COC(=O)c1ccccc1O", "outcome": "inactive"}, {"smiles": "Cn1c(=O)cc(Oc2ccc(F)cc2F)c2cnc(NCC(C)(C)O)nc21", "outcome": "inactive"}, {"smiles": "CC[C@H]1CC[C@H](NCc2cc3c(cc2OC)[C@H]2C[C@H]2C(=O)N3C)[C@H](c2ccccc2)N1", "outcome": "inactive"}, {"smiles": "CC(C)=CCC/C(C)=C/CO", "outcome": "inactive"}, {"smiles": "CCC(C)(C)C(=O)O[C@H]1C[C@@H](C)C=C2C=C[C@H](C)[C@H](CC[C@@H]3C[C@@H](O)CC(=O)O3)[C@H]21", "AC50": "36.9 µM (active)"}, {"smiles": "CCn1nc(Cc2ccccc2)cc1C1CCN(C[C@H]2C[C@H](N(C)[C@@H](C(=O)O)C(C)C)C[C@@H]2c2cccc(F)c2)CC1", "outcome": "inactive"}, {"smiles": "CCCCCCc1ccc(O)cc1O", "AC50": "26.2 µM (active)"}, {"smiles": "Cc1[nH]cnc1C[C@H]1CCc2c(C)c3ccccc3n2C1=O", "outcome": "inactive"}, {"smiles": "Cn1c(=O)c2c(ncn2C)n(C)c1=O", "outcome": "inactive"}, {"smiles": "CCCCCCCCCCCCCCCO", "outcome": "inactive"}, {"smiles": "O=C(O)CC(O)C(=O)O", "note": "(stereo not given)", "outcome": "inactive"}, {"smiles": "Fc1ccccc1[C@@H](F)COC1CCC(Nc2ncnc3[nH]ncc23)CC1", "note": "(stereo not given in full)", "outcome": "inactive"}, {"smiles": "CC/C(=C\\C(=N/O)C(N)=O)C(C)[N+](=O)[O-]", "note": "(stereo not given)", "outcome": "inactive"}, {"smiles": "O=c1[nH]c2ccc(S(=O)CCN3CCC(Cc4ccc(F)cc4)CC3)cc2o1", "note": "(stereo not given)", "outcome": "inactive"}, {"smiles": "CCCCCCCCO", "outcome": "inactive"}, {"smiles": "Cc1c(-c2cccnc2)c2ccccc2n1CCCCC(=O)O", "outcome": "inactive"}, {"smiles": "CCOC(=O)COc1ccc2c(c1)CC(NCC(O)c1cccc(Cl)c1)CC2", "note": "(stereo not given)", "outcome": "inactive"}, {"smiles": "Cc1ccc(S(=O)(=O)O)cc1C", "outcome": "inactive"}, {"smiles": "COCCOc1cc2cc(C(=O)NC3CCN(C(C)C)CC3)n(CC(=O)Nc3ccc(Cl)cn3)c2cn1", "outcome": "inactive"}, {"smiles": "CCc1cc(SCc2sc(-c3ccc(C(F)(F)F)cc3)nc2CN2CCN(c3ccc(OC)cc3)CC2)ccc1OCC(=O)O", "AC50": "4.26 µM (active)"}, {"smiles": "CC(O)CN(CCN(CC(C)O)CC(C)O)CC(C)O", "note": "(stereo not given)", "outcome": "inactive"}, {"smiles": "COc1cccc(-c2ccc(/C=C\\CN3CCCCCC3)cc2Cl)c1", "AC50": "28.5 µM (active)"}, {"smiles": "COC(=O)CC(=O)OC", "outcome": "inactive"}, {"smiles": "C1=CCCC=CCCC=CCC1", "outcome": "inactive"}, {"smiles": "Cc1ccc(N)cc1O", "outcome": "inactive"}]}]}
